Calls of active or inactive are those of the source. The calls were made as follows: active = hit-call score of the fitted dose curve at least 0.9, where 1 is the maximum; inactive = score below 0.9.
Columns and labels:
Settings in all cases: mRNA level, 48 h; actives raise or lower the signal
[1] = read-out: Cytochrome P450 (CYP1A1), CYP1A1 (gene 1543); experiment: LTEA_HepaRG_CYP1A1: Life Technologies and Expression Analysis (LTEA) Assay for Cytochrome P450 (CYP1A1) using HepaRG (AID 2283454)
Procedure, shortened: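 HepaRG, 48 h post-plating switched to serum-free induction medium; 8-pt conc-response (top 100 uM, half-log, 0.5% DMSO), duplicates, 48 h. Lysis in RLT, TaqMan qRT-PCR for CYP1A1; gain or loss vs DMSO.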

[2] = read-out: CFLAR gene, CFLAR (gene 8837); experiment: LTEA_HepaRG_CFLAR: Life Technologies and Expression Analysis (LTEA) Assay for CFLAR gene using HepaRG (AID 2283455)
Procedure, shortened: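 qRT-PCR read-out (Fluidigm/TaqMan) of CFLAR mRNA, normalized to three housekeeping genes, in differentiated human HepaRG cells after 48 h chemical exposure; 8-point half-log series from 100 uM in 0.5% DMSO; bidirectional curve fitting versus DMSO.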

[3] = read-out: Forkhead box O1 (FOXO1), FOXO1 (gene 2308); experiment: LTEA_HepaRG_FOXO1: Life Technologies and Expression Analysis (LTEA) Assay for Forkhead box O1 (FOXO1) using HepaRG (AID 2283456)
Procedure, shortened: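 HepaRG, 48 h exposure, 8-pt half-log series from 100 uM in 0.5% DMSO, duplicates; Fluidigm qRT-PCR mRNA, housekeeping-normalised; bidirectional fit vs DMSO baseline.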

[4] = read-out: growth arrest and DNA damage 45 (GADD45A), GADD45A (gene 1647); experiment: LTEA_HepaRG_GADD45A: Life Technologies and Expression Analysis (LTEA) Assay for growth arrest and DNA damage 45 (GADD45A) using HepaRG (AID 2283458)
Procedure, shortened: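 Transcript induction or loss, quantified by TaqMan qRT-PCR against three housekeeping genes, is the read-out. HepaRG cells received chemicals for 48 h across eight half-log concentrations from 100 uM in 0.5% DMSO; gain and loss fitted relative to DMSO.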

[5] = read-out: Forkhead box O3 (FOXO3), FOXO3 (gene 2309); experiment: LTEA_HepaRG_FOXO3: Life Technologies and Expression Analysis (LTEA) Assay for Forkhead box O3 (FOXO3) using HepaRG (AID 2283459)
Procedure, shortened: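 qRT-PCR readout of FOXO3 transcript, normalized to three housekeeping genes (ACTB, GAPDH, POLR2A); gain or loss fitted against 0.5% DMSO vehicle. HepaRG cells, 48 h chemical exposure, 8-point half-log series, top 100 uM.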

[6] = read-out: growth arrest and DNA damage 45 (GADD45B), GADD45B (gene 4616); experiment: LTEA_HepaRG_GADD45B: Life Technologies and Expression Analysis (LTEA) Assay for growth arrest and DNA damage 45 (GADD45B) using HepaRG (AID 2283461)
Procedure, shortened: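 HepaRG, ~100,000 cells/well, 48 h plating; serum-free induction medium; cpd 100 uM top, half-log x8, 0.5% DMSO, duplicate, 48 h; lysis in RLT, RNA isolation, qRT-PCR; norm ACTB/GAPDH/POLR2A; bidirectional fit vs DMSO.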

[7] = read-out: ABC Transporter (ABCC3), ABCC3 (gene 8714); experiment: LTEA_HepaRG_ABCC3: Life Technologies and Expression Analysis (LTEA) Assay for ABC Transporter (ABCC3) using HepaRG (AID 2283462)
Procedure, shortened: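 Human HepaRG, 48 h dosing, 8-pt half-log series from 100 uM, 0.5% DMSO vehicle, duplicates. ABCC3 mRNA by TaqMan qRT-PCR, housekeeping-normalized; bidirectional curve fit vs DMSO.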

[8] = read-out: ABC Transporter (ABCB11), ABCB11 (gene 8647); experiment: LTEA_HepaRG_ABCB11: Life Technologies and Expression Analysis (LTEA) Assay for ABC Transporter (ABCB11) using HepaRG (AID 2283463)
Procedure, shortened: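 HepaRG, 48 h exposure, 8-pt half-log CRC top 100 uM, 0.5% DMSO vehicle, duplicates. Readout: TaqMan qRT-PCR of ABCB11 mRNA, housekeeping-normalized (ACTB/GAPDH/POLR2A). Bidirectional fit vs DMSO baseline.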

[9] = read-out: ABC Transporter (ABCC2), ABCC2 (gene 1244); experiment: LTEA_HepaRG_ABCC2: Life Technologies and Expression Analysis (LTEA) Assay for ABC Transporter (ABCC2) using HepaRG (AID 2283464)
Procedure, shortened: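 HepaRG, 48 h post-plating; serum-free induction medium; cpd 8-pt, 100 uM top, half-log, 0.5% DMSO, duplicate, 48 h. Readout: ABCC2 mRNA by qRT-PCR, norm. ACTB/GAPDH/POLR2A. Bidirectional fit vs DMSO baseline.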

[10] = read-out: Broad substrate specificity ATP-binding cassette transporter ABCG2 (Homo sapiens) (UniProt Q9UNQ0); experiment: LTEA_HepaRG_ABCG2: Life Technologies and Expression Analysis (LTEA) Assay for ABC Transporter (ABCG2) using HepaRG (AID 2283465)
Procedure, shortened: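 HepaRG, 48 h exposure, 8-pt half-log series from 100 uM, 0.5% DMSO vehicle, duplicates. Readout: ABCG2 transcript by qRT-PCR (Fluidigm array), housekeeping-normalized; bidirectional curve fit relative to DMSO baseline.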

[11] = read-out: ATP-citrate lyase (ACLY), ACLY (gene 47); experiment: LTEA_HepaRG_ACLY: Life Technologies and Expression Analysis (LTEA) Assay for ATP-citrate lyase (ACLY) using HepaRG (AID 2283466)
Procedure, shortened: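 qRT-PCR readout of ACLY transcript after 48 h chemical treatment of HepaRG cells; expression normalized to three housekeeping genes. Eight-point half-log series, highest 100 uM, 0.5% DMSO vehicle. Gain or loss fitted against DMSO baseline.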

[12] = read-out: Alkaline Phosphatase, Placental (ALPP) gene, ALPP (gene 250); experiment: LTEA_HepaRG_ALPP: Life Technologies and Expression Analysis (LTEA) Assay for Alkaline Phosphatase, Placental (ALPP) gene using HepaRG (AID 2283468);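 as to AC50: differentiated human HepaRG liver cells in serum-free induction medium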
Procedure, shortened: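 HepaRG, 48 h plating then 48 h dosing, serum-free induction medium, 0.5% DMSO. 8 conc, half-log, max 100 uM, duplicates. Endpoint: ALPP transcript by qRT-PCR, housekeeping-normalized; gain or loss fitted vs DMSO.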

[13] = read-out: Bcl-2 (BAD) gene, BAD (gene 572); experiment: LTEA_HepaRG_BAD: Life Technologies and Expression Analysis (LTEA) Assay for Bcl-2 (BAD) gene using HepaRG (AID 2283469)
Procedure, shortened: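 HepaRG, 48 h exposure, 8-pt half-log curve from 100 uM in 0.5% DMSO, duplicates. Readout: TaqMan qRT-PCR for BAD mRNA, housekeeping-normalised (ACTB/GAPDH/POLR2A); gain or loss fitted against DMSO baseline.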

[14] = read-out: Bcl-2 (BAX) gene, BAX (gene 581); experiment: LTEA_HepaRG_BAX: Life Technologies and Expression Analysis (LTEA) Assay for Bcl-2 (BAX) gene using HepaRG (AID 2283470)
Procedure, shortened: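 Cells were thawed, plated for 48 h, moved to serum-free induction medium and dosed for 48 h (highest concentration 100 uM, half-log steps, 0.5% DMSO). Total RNA was then analysed for BAX expression by qRT-PCR.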

[15] = read-out: Alpha-fetoprotein (AFP) gene, AFP (gene 174); experiment: LTEA_HepaRG_AFP: Life Technologies and Expression Analysis (LTEA) Assay for Alpha-fetoprotein (AFP) gene using HepaRG (AID 2283472)
Procedure, shortened: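 Chemicals were tested on differentiated HepaRG cells for 48 hours at eight concentrations up to 100 uM, with 0.5% DMSO as vehicle. AFP expression was then quantified by qRT-PCR and analyzed for gain or loss relative to DMSO.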

BCL2L11 (gene 10018) = experiment: LTEA_HepaRG_BCL2L11: Life Technologies and Expression Analysis (LTEA) Assay for Bcl-2 (BCL2L11) gene using HepaRG (AID 2283473)
Procedure, shortened: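 Read-out is BCL2L11 transcript level by qRT-PCR, normalized to three housekeeping genes and fitted bidirectionally against 0.5% DMSO vehicle. HepaRG cells received chemicals for 48 h in serum-free induction medium, 100 uM down in half-log dilutions.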

[16] = read-out: ABC Transporter (ABCB1), ABCB1 (gene 5243); experiment: LTEA_HepaRG_ABCB1: Life Technologies and Expression Analysis (LTEA) Assay for ABC Transporter (ABCB1) using HepaRG (AID 2283460)
Procedure, shortened: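 HepaRG, 48 h exposure, 8-pt half-log series from 100 uM, 0.5% DMSO vehicle, duplicates. Readout: ABCB1 transcript by Fluidigm TaqMan qRT-PCR, housekeeping-normalized; bidirectional curve fit vs DMSO baseline.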

[17] = read-out: adenosine kinase (ADK) gene, ADK (gene 132); experiment: LTEA_HepaRG_ADK: Life Technologies and Expression Analysis (LTEA) Assay for adenosine kinase (ADK) gene using HepaRG (AID 2283471)
Procedure, shortened: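 Differentiated HepaRG cells dosed 48 h in serum-free induction medium, 0.5% DMSO vehicle, eight half-log concentrations from 100 uM, in duplicate. ADK mRNA by TaqMan qRT-PCR normalised to ACTB, GAPDH, POLR2A; bidirectional fit versus DMSO.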

[18] = read-out: Peroxisomal acyl-coenzyme A oxidase 1 (ACOX1) gene, ACOX1 (gene 51); experiment: LTEA_HepaRG_ACOX1: Life Technologies and Expression Analysis (LTEA) Assay for Peroxisomal acyl-coenzyme A oxidase 1 (ACOX1) gene using HepaRG (AID 2283467)
Procedure, shortened: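 HepaRG, 48 h chemical exposure, 8-pt half-log series from 100 uM top, 0.5% DMSO vehicle, duplicates. Readout: ACOX1 mRNA by Fluidigm qRT-PCR, housekeeping-normalized; bidirectional fit vs DMSO baseline.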

Measured: AC50

Sequence of Broad substrate specificity ATP-binding cassette transporter ABCG2 (Homo sapiens) (Q9UNQ0 whole entry, looked up): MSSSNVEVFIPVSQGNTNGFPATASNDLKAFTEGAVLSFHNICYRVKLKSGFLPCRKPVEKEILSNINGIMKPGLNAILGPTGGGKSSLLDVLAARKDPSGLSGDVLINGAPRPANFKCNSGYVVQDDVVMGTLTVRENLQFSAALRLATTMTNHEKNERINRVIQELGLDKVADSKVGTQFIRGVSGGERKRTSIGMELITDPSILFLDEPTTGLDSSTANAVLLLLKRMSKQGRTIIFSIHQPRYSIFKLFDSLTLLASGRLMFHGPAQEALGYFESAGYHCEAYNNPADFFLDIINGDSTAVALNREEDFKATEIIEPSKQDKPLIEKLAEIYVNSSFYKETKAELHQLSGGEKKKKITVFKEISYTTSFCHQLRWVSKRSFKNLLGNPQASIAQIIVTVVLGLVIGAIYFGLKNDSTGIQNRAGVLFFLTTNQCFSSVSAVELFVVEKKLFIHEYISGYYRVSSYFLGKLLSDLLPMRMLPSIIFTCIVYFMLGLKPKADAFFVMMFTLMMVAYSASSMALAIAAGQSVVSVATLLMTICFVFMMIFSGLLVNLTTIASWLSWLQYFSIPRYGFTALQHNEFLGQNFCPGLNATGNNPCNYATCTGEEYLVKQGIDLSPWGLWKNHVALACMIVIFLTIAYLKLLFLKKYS

S=c1[nH]c2ccccc2s1
inactive: [2] | [3] | [4] | [5] | [6] | [7] | [8] | [9] | [10] | [11] | [12] | [13] | [14] | [15] | BCL2L11 (gene 10018)
active: [1] 10.1 µM

CC(C)COC(=O)CCCCC(=O)OCC(C)C
inactive: [1] | [2] | [3] | [5] | [16] | [6] | [7] | [8] | [9] | [10] | [11] | [12] | [13] | [14] | [17] | [15] | BCL2L11 (gene 10018)

OCC(CO)n1cnc(-c2ccc(F)cc2)c1-c1ccnc(Oc2ccccc2)n1
inactive: [2] | [3] | [5] | [6] | [7] | [8] | [11] | [18] | [12] | [13] | [14] | [17] | BCL2L11 (gene 10018)
active: [1] 50 µM | [9] 24.7 µM | [10] 16 µM | [15] 28.4 µM

NC(=Nc1ccccc1)Nc1ccccc1
active: [1] 50 µM | [15] 70.9 µM
inactive: [2] | [3] | [5] | [16] | [6] | [7] | [8] | [9] | [10] | [11] | [12] | [13] | [14] | BCL2L11 (gene 10018)

CCc1nc(N)nc(N)c1-c1ccc(Cl)cc1
inactive: [1] | [2] | [3] | [5] | [16] | [6] | [9] | [10] | [13] | [14] | [17] | BCL2L11 (gene 10018)
active: [7] 74.5 µM | [8] 33 µM | [11] 80.4 µM | [12] 44.2 µM | [15] 32.8 µM

CC(=O)S[C@H](C(=O)N[C@H]1Cc2ccccc2[C@H]2CCC[C@@H](C(=O)O)N2C1=O)C(C)C
inactive: [1] | [2] | [3] | [5] | [6] | [7] | [8] | [9] | [10] | [11] | [18] | [12] | [13] | [14] | [15] | BCL2L11 (gene 10018)

O=Cc1ccccc1C=O
inactive: [2] | [3] | [5] | [6] | [7] | [8] | [9] | [10] | [11] | [12] | [13] | [14] | [15] | BCL2L11 (gene 10018)
active: [1] 18.5 µM

CCCCC(CC)COP(=O)(OCC(CC)CCCC)OCC(CC)CCCC (stereo unspecified)
active: [1] 25.6 µM
inactive: [2] | [3] | [5] | [6] | [7] | [8] | [9] | [10] | [11] | [18] | [12] | [13] | [14] | [17] | [15] | BCL2L11 (gene 10018)
